The list is not random: actives were taken first. Their share in the collection is about 2.7%.
ALOX12 inh – Primary qHTS assay for inhibitors of human arachidonate 12S-lipoxygenase (ALOX12): Round 2. 580,000 tested, 1.1% active. purified 12hLO, xylenol orange hydroperoxide absorbance. Potency, µM (doses to about 108 µM), inactives show at the highest dose activity change, negative = inhibition, actives largely listed as inhibitors; also: % is scaled to controls: 0 for no effect and ±100 for the full control effect
Target sequence (P18054 whole entry, looked up): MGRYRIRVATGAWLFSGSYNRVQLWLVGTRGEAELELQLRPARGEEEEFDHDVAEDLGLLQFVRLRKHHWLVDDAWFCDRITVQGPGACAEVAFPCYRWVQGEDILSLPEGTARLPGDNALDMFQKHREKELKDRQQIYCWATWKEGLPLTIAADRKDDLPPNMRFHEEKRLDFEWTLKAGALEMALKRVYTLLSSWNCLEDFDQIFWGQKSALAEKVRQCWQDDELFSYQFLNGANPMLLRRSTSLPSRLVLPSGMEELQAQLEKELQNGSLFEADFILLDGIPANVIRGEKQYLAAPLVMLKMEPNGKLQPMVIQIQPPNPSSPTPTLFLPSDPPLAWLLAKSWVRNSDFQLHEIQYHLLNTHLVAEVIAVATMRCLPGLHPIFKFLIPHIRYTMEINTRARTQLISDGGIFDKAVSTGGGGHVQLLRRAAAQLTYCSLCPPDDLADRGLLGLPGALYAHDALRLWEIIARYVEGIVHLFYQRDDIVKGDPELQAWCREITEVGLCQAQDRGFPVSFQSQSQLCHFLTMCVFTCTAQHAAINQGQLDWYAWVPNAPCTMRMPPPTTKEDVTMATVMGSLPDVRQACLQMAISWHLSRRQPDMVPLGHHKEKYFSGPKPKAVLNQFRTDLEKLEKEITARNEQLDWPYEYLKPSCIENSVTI
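Purified human 12hLO (150 nM final) in 25 mM Hepes, 0.01% Triton X-100, pH 7.0 was preincubated 15 min at room temperature with compound. Then 40 uM arachidonic acid was added, 30 min. Hydroperoxide was read by Fe-XO absorbance ratio 573/405 nm.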
TGFb inhibitor – qHTS for Inhibitors of TGF-b. 410,000 tested, 1.2% active. AID 588855, 2011. Potency, µM (series often up to 46.1 µM), inactives show top-dose activity, negative = inhibition, actives largely listed as inhibitors. HepG2 CAGA-GFP TGF-b/SMAD3 reporter, GFP fluorescence, 18 h; TGF-beta stimulated, 500 pg/mL final; also: % is scaled to controls: 0 for no effect and ±100 for the full control effect; nearly all actives have a fitted effect of over 65% in size
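GFP signal (ex488/em500-530) from TGF-beta-stimulated HEPG2 CAGA-GFP cells, 500 pg/mL final, 18 h at 37 degrees C in DMEM plus 1% FBS, normalized to unstimulated and DMSO-stimulated controls.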
ATXN viability – Viability Counterscreen for Primary qHTS for Inhibitors of ATXN expression; 400,000 tested, 0.49% active; S2 cells (HEK-293 line with an ATXN2-luciferase reporter) viability, CellTiter-Fluor protease fluorescence, 24 h; Potency, µM (titrated, usually from 56.7 µM), usual class: cytotoxic; AID 651635, 2014; also: nearly all actives have a fitted effect of over 40% in size
ATXN2 expr inh – Primary qHTS for Inhibitors of ATXN expression. HEK-293 ATXN2-luciferase reporter, luminescence, 24 h. Potency, µM (doses to about 57 µM), for the others: at the top dose activity change, negative = inhibition, actives largely listed as inhibitors. 360,000 tested, 0.72% active. AID 1745845, 2022; also: % is scaled to controls: 0 for no effect and ±100 for the full control effect; nearly all actives have a fitted effect of over 55% in size
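ATXN2-luciferase reporter cells (luciferase flanked by upstream and downstream ATXN2 gene portions) were treated 24 h at 37 °C with compounds at up to 57 uM. SteadyGlo luminescence gave expression; GF-AFC fluorescence gave viability.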
HepG2 viability – qHTS for Inhibitors of TGF-b: Cytotox Counterscreen; HepG2 CAGA-GFP viability, ATP luminescence, 18 h; Potency, µM (series often up to 46.1 µM), for inactives: at the highest dose activity change, negative = cytotoxicity, hits mostly cytotoxic; 410,000 tested, 0.76% active
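HepG2 CAGA-GFP cells (1000/well, DMEM with 1% FBS) received compound, then TGF-beta at 500 pg/mL final, and were incubated 18 hours at 37 degrees C. Viability was read by CellTiter-Glo luminescence. Media-only wells were set as complete cell-killing and DMSO as no toxicity.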
Active calls of the source: *; i = inactive; ? = inconclusive; . = no result given; ! = a repeat was not active; [ ] = another dose, or the depositor's remark. Calls follow the shape of the dose curve; as a rule, active = well fitted curve in the direction sought with a large enough effect; inconclusive = small, poorly fitted or top-dose-only effect, or another doubt; inactive = no such curve, though single readings can be large; an effect the other way counts as inactive or inconclusive. Potency is read from the fitted curve at half-maximal effect.

SMILES	ALOX12 inh	TGFb inhibitor	ATXN viability	ATXN2 expr inh	HepG2 viability
CN(C)/C=C/C(=O)c1ccn(S(=O)(=O)c2ccccc2)c1	50µM*	-15%	i	-5%	-35%
O=C(CN1CCCN(S(=O)(=O)c2ccc(Br)cc2)CC1)Nc1cccc(C(F)(F)F)c1	?	7.9µM*	?	?	-50%
COc1ccc2[nH]cc(C(C(=O)O)N3CCN(CC(=O)N(C)C)CC3)c2c1 (stereo not given)	15%	.	.	.	.
COc1ccc(OCC(=O)N(Cc2cccs2)c2ccc(OC)cc2)cc1	0%	-28%	.	.	-10%
Cc1sc2nc(C(C)C)nc(SCC(=O)N3CCN(C(=O)c4ccco4)CC3)c2c1C	-3%	-50%	.	32µM*	-13%
Cn1cc(CN(C(=O)Nc2ccccc2)C2CCCCC2)c2ccccc21	-5%	?	?	?	16µM*
O=C(Nc1ccc2[nH]cc(C(C(=O)O)N3CCCC3)c2c1)c1ccccc1 (stereo not given)	-22%	.	.	.	.
CCC(=O)N1Cc2ccccc2CC2(CCN(CCc3ccc(C)cc3)CC2)C1	35µM*	.	.	.	.
Cc1ccc(NC(=S)NNS(=O)(=O)c2ccc3ccccc3c2)cc1Cl	40µM*	-9%	i	-1%	1%
CCOc1ccc(N2C(=O)c3ccccc3NC2(C)CC)cc1 (stereo not given)	131%	2%	?	.	-28%
CCOC(=O)COc1ccccc1C1C(C(=O)OC)=C(C)NC2=C1C(=O)c1ccccc12 (stereo not given)	?	16µM*	?	-7%	-62%
O=S(=O)(NC(c1ccccc1)c1cccs1)c1ccccc1 (stereo not given)	5%	.	.	.	.
O=C(O)CN1C(=O)/C(=C\c2cccc(OCc3ccccc3F)c2)SC1=S	40µM*	-19%	i	34%	-10%
CCCCOc1ccc(C(=O)N2CCC[C@H]2c2nc(-c3ccccc3)no2)cc1	1%	.	.	.	.
Cc1noc2c(NCCCn3ccnc3)cc(-c3ccccc3)nc12	68%[176 µM]	.	.	.	.
O=S(=O)(Nc1nc(-c2ccco2)c(-c2ccco2)s1)c1ccc(F)cc1F	7.9µM*	-1%	i	.	-12%
COc1ccccc1-c1cc(C(F)(F)F)nc(S(=O)(=O)CCCC(=O)Nc2cc(OC)c(OC)c(OC)c2)n1	?	2%	i	15%	-15%
Cc1ccc(C)c(/C=C/C(=O)c2cccc(O)c2)c1	-19%	.	.	.	.
CC1=C(C(=O)OC(C)C)C(c2cccs2)C(C(=O)OC(C)C)=C(C)N1	2%	18µM*	i	-18%	-41%
OC(CNCc1ccco1)Cn1c2ccccc2c2ccccc21 (stereo not given)	3%	?	i	-26%	18µM*
COc1ccccc1Cc1c(-c2ccc(C)cc2)nc2ccc(Br)cn12	-26%	?	i	2%	-3%
CCn1c(-c2ccc(C(C)(C)C)cc2)n[nH]c1=S	16µM*	-18%	i	-10%	-20%
Cc1ccc2cc(CN(Cc3ccc4c(c3)OCO4)Cc3nnnn3Cc3ccco3)c(=O)[nH]c2c1C	13µM*	?	i	-12%	-34%
COc1ccc(C=NNC(=S)NN=Cc2ccc(OC)c(OC)c2)cc1OC	?	-1%	i	4%	-11%
O=C(NC1CCCC1)c1cc2nc(-c3ccco3)cc(C(F)(F)F)n2n1	-18%	12%	i	10%	8%
SMILES	ALOX12 inh	TGFb inhibitor	ATXN viability	ATXN2 expr inh	HepG2 viability
CC(C)c1ccc(OCC(=O)NC2CC(C)(C)NC(C)(C)C2)c(Br)c1	-4%	?	i	-17%	11µM*
O=C(Cc1n[nH]c(=O)c2ccccc12)NC1CCc2ccccc21 (stereo not given)	5%	.	.	.	.
Cn1c(=O)n(-c2cccc(Cl)c2)c(=O)c2sc3ccccc3c21	-11%	-3%	i	2%	-3%
Cc1ccc(Cc2c(-c3cccc(Br)c3)nc3ccc(Br)cn23)cc1	25µM*	-18%	i	105%	-16%
O=C(O)Cc1sc(-c2cccnc2)nc1-c1ccc(Br)cc1	35µM*	-11%	i	-17%	4%
CC(C)[C@@H]1CC[C@@H](C)C[C@H]1OC(=O)C[n+]1cc(-c2ccc(Cl)cc2)n2c1CCCCC2	?	?	?	?	-187%
CC(C)Cn1c(-c2ccc(Br)cc2)c[nH]c1=S	35µM*	?	i	-30%	-30%
Oc1c(CN2CCN(c3ccccc3)CC2)cc(Br)c2cccnc12	-21%	?	?	4.5µM*	-42%
O=C1C=C(Nc2ccccc2)c2ccccc2C1=O	-22%	3.2µM*	28µM*	?	3.5µM*
CCCCCCCCCCOC(=O)Cn1c(COc2ccccc2)[n+](C)c2ccccc21	0%	11µM*	?	.	-109%
O=S(=O)(c1ccc(Br)cc1)N1CCN(Cc2ccco2)CC1	-5%	19%	i	6%	-84%
CCNC(=O)c1cc2c(-c3cc(OCCN4CCCC4)c(Cl)cc3Cl)nc(N)nc2s1	?	.	.	1.4µM*	.
Cc1ccc(Nc2nnc(SCC(=O)c3ccc(O)cc3O)s2)cc1	45µM*	1%	i	4%	-41%
O=[N+]([O-])c1ccc(N/N=C/c2ccc[nH]2)cc1	35µM*	-25%	?	13%	-24%
COc1ccccc1Nc1c2c(nc3ccc(NC(=O)c4cccc(OC)c4OC)cc13)CCCC2	?	?	.	.	-57%
S=C(NCc1ccccc1)Nc1ccc(Cl)cc1	?	?	i	15%	-31%
CC(Oc1c(Cl)cccc1Cl)C(=O)NN (stereo not given)	19%	.	.	.	.
c1cn(CCCNCc2ccc(-n3ccnc3)cc2)cn1	38%	.	.	.	.
CC(C)CCNc1nc2ccccc2nc1NS(=O)(=O)c1ccc(F)cc1	0%	.	.	.	.
O=C1c2ccccc2C(=O)c2cc(S(=O)(=O)Nc3ccccc3)ccc21	-23%	20µM*	i	-20%	-104%
N#C/C(=N\Nc1cccc([N+](=O)[O-])c1)C(=O)c1ccc(Br)cc1	40µM*	6.3µM*	?	9.5µM*	-39%
Cc1ccc(C2=NOC(=O)/C2=C\c2ccc(C)o2)cc1	16µM*	0%	i	5%	-58%
N=c1c2c(ncn1Cc1ccco1)Oc1ccc3ccccc3c1C2c1ccccc1 (stereo not given)	?	0%	.	22µM*	-2%
N=c1n(CCO)c2ccccc2n1CCOc1ccc(Cl)cc1Cl	?	?	.	20µM*	11µM*
O=C(Nc1cccc(C(=O)O)c1)Nc1ccc2c(c1)OCO2	1%	-4%	i	5µM*	-29%
CCCCCNC(=O)C(c1cccc2ccccc12)n1c(=O)c(-c2ccco2)nc2ccccc21 (stereo not given)	10µM*	.	.	.	.
